# Data: the supplement of paper PMC12636033
# ± gives the standard deviation of the averaged measurements. The full ranking holds about 33,000 sequences; the median of “E-score (rank enrichment, -0.5 to 0.5)” is about -0.0028, and the highest 2% start at about 0.23. The list comes from a sample in which the highest values are over-represented; it also holds similar and randomly drawn sequences.
# Tested on: 2Sb-muMax20 (muMax20 with two 1,3-bis(methyl)benzene Cys staples, A13C/A17C and Q88C/A92C, C-terminal Lys)
# Assay: PBM 8-mer E-score (E-score (rank enrichment, -0.5 to 0.5)); higher = stronger preferential binding
# Procedure: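 Protein binding microarray (universal PBM chip covering all 10-mers in fixed probe flanks) with chemically synthesized human Max(13-93) bHLH-LZ analogs (not full-length Max) bearing noncanonical residues (hArg, Tha, Aib, Nle at 65) and aromatic Cys staples. Read-out per 8-mer (and its reverse complement): E-score (rank-based enrichment, -0.5 to 0.5) and Z-score of median probe intensity.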
row,Sequence,PBM 8-mer E-score
1,CCGTATCG,-0.0355 ± 0.019
2,TCGCGTCA,-0.0876 ± 0.026
3,CCAATTAC,0.238 ± 0.015
4,ACAATTAC,0.194 ± 0.031
5,GTAAACGA,-0.00855 ± 0.0052
6,CTCGCGAC,0.107 ± 0.013
7,GACGAGGA,-0.0396 ± 0.053
8,AATATCCC,0.245 ± 0.056
9,ACCTATCG,0.13 ± 0.048
10,ATCGCGAT,0.255 ± 0.036
11,AGTATTAA,0.206 ± 0.061
12,ATTATACG,0.0799 ± 0.014
13,CTACCGAC,-0.0505 ± 0.014
14,AATACAAA,0.293 ± 0.0033
15,AAAGCAAT,0.268 ± 0.011
16,CCCCCTCA,0.0422 ± 0.049
17,CTAAGTAC,0.0248 ± 0.0083
18,CATAATTA,0.203 ± 0.039
19,ACATGCAG,0.037 ± 0.07
20,AATCACAC,0.131 ± 0.016
21,GACATACA,0.235 ± 0.0046
22,ACACAACG,0.0437 ± 0.0021
23,AGGTGGGA,0.13 ± 0.12
24,ATGCTTCG,0.00498 ± 0.0021
25,GCAGGAAA,0.00101 ± 0.013

row,Sequence,PBM 8-mer E-score
1,ATTATACA,0.0477 ± 0.0088
2,TCCGAGCA,-0.1624 ± 0.00048
3,CTAATGTC,-0.0718 ± 0.018
4,CATCATGA,0.0474 ± 0.048
5,CAAGGGAA,-0.0769 ± 0.018
6,AGAAATGG,0.251 ± 0.033
7,GTACAAAC,0.028 ± 0.04
8,ACCAGGCC,-0.168 ± 0.022
9,GAATTATA,0.141 ± 0.061
10,ACGCACAG,-0.146 ± 0.017
11,CGGTATAA,0.127 ± 0.043
12,CAAACTGG,-0.0119 ± 0.034
13,CGTGCACA,0.123 ± 0.094
14,CAGTAGGG,0.111 ± 0.065
15,ATGTCCCC,0.0908 ± 0.0075
16,TGGGATAA,0.0797 ± 0.017
17,CTATATTA,0.153 ± 0.015
18,CTAACACA,-0.028 ± 0.069
19,AACCACGG,-0.276 ± 0.0092
20,ATACACAT,0.244 ± 0.02
21,GATACAAA,0.0261 ± 0.058
22,CATCTTGA,-0.0488 ± 0.041
23,AAGACCGT,-0.244 ± 0.028
24,ATCATTAA,0.0944 ± 0.13
25,TCGTGAAA,-0.2052 ± 0.00053

row,Sequence,PBM 8-mer E-score
1,AGCATGCA,0.3172 ± 0.00083
2,ATATTAAG,0.0865 ± 0.0037
3,AGCCAACC,0.106 ± 0.0086
4,CCCGCCTC,0.0922 ± 0.074
5,ACAATAAT,0.2723 ± 0.0017
6,AATTCCAG,0.0496 ± 0.043
7,AACACGTG,0.4538 ± 0.0037
8,CGCCACGC,-0.118 ± 0.0025
9,AAGCAACT,0.00018 ± 0.012
10,CGACATTC,-0.0236 ± 0.057
11,AAACAAAA,0.133 ± 0.04
12,ACGCACAA,0.0307 ± 0.012
13,ATCCCCAT,0.118 ± 0.011
14,ACCGCATA,0.0507 ± 0.032
15,CCTGTATA,0.109 ± 0.011
16,GCCCTGTA,0.032 ± 0.063
17,GACTGTCC,-0.111 ± 0.073
18,CTATAGCC,0.0346 ± 0.087
19,AGTGGGAA,0.105 ± 0.12
20,CAGCTCAG,-0.0712 ± 0.0083
21,ACGTGGCA,0.114 ± 0.049
22,ATTATAAC,0.306 ± 0.0034
23,AGAAGATG,-0.0449 ± 0.09
24,ATTACCCC,0.226 ± 0.0063
25,ATCCCCCC,-0.321 ± 0.063

row,Sequence,PBM 8-mer E-score
1,ACCTTAAG,-0.0585 ± 0.037
2,ATATTCCC,0.159 ± 0.065
3,AATCAACA,0.308 ± 0.015
4,TAGACAAA,0.053 ± 0.034
5,AGCACAGA,0.00824 ± 0.026
6,ATTATATC,0.224 ± 0.0096
7,AATTCCCC,0.162 ± 0.019
8,ATTCGTCC,0.232 ± 0.032
9,CTATTACA,0.14 ± 0.041
10,CATGGCAA,-0.0308 ± 0.0076
11,ATTACAAC,0.1 ± 0.033
12,CACATAAA,0.0814 ± 0.0052
13,ATACGTAA,0.115 ± 0.0061
14,AGGGTGGC,0.0374 ± 0.1
15,GCCGGTTA,-0.0245 ± 0.051
16,ACTAATAG,0.261 ± 0.027
17,ATGGTAAC,0.184 ± 0.066
18,GTGGAGCA,-0.0959 ± 0.032
19,AATTATTA,0.18 ± 0.032
20,GAATAACA,0.186 ± 0.011
21,AATACCCA,0.272 ± 0.021
22,AACTTGGG,0.304 ± 0.015
23,CCCATCAA,0.12 ± 0.019
24,ACACGTGT,0.396 ± 0.015
25,ACATGTAT,0.267 ± 0.0098

row,Sequence,PBM 8-mer E-score
1,CTTCTCTC,-0.021 ± 0.036
2,ACTTTCTA,0.241 ± 0.012
3,TACAATAA,0.331 ± 0.05
4,ACTACTAT,0.173 ± 0.036
5,CTAATTAC,0.139 ± 0.051
6,GAAGCGAC,-0.0841 ± 0.007
7,AAACGTGG,0.0929 ± 0.011
8,ATAGGAGG,-0.0435 ± 0.015
9,GATGCGTA,0.126 ± 0.054
10,ATAGATAC,0.239 ± 0.02
11,AGAGCGTA,0.00302 ± 0.045
12,ATGTGGAA,0.173 ± 0.015
13,GTATTATA,0.238 ± 0.024
14,CACATTAG,-0.00967 ± 0.014
15,TACAGACA,0.0665 ± 0.048
16,ATACATTC,0.32 ± 0.023
17,CCCCCCCG,-0.2 ± 0.13
18,TTACAAAA,0.181 ± 0.03
19,GCCGGCCC,-0.162 ± 0.0086
20,CCCCACAA,0.264 ± 0.0045
21,CAGTAAGC,0.00962 ± 0.05
22,AGTATATC,0.106 ± 0.013
23,CTGTATTA,-0.0311 ± 0.058
24,CCTTTATA,0.0289 ± 0.054
25,GAAACAAC,0.0094 ± 0.1

row,Sequence,PBM 8-mer E-score
1,AGCGCTCG,-0.0768 ± 0.062
2,CAGGAATA,-0.0263 ± 0.13
3,AAAACCAC,0.121 ± 0.013
4,GGATGCCA,-0.0771 ± 0.0063
5,ATGTAGAA,0.245 ± 0.016
6,CAACCGCG,0.0452 ± 0.028
7,CATTGGGG,0.255 ± 0.038
8,ACTGCATG,0.0264 ± 0.067
9,ACCCCAGC,0.162 ± 0.054
10,GGCCCGAC,-0.223 ± 0.016
11,GATGAATA,0.246 ± 0.059
12,GTATATAA,0.119 ± 0.015
13,ACAGTGAT,0.142 ± 0.065
14,ATGGACCG,-0.222 ± 0.029
15,ACTATCGC,0.097 ± 0.036
16,AGTTATCC,0.119 ± 0.035
17,CCAATTGA,0.252 ± 0.0093
18,TATGAATA,0.211 ± 0.052
19,GAGGACGA,-0.0985 ± 0.014
20,GACGTGGC,-0.00165 ± 0.017
21,TATCATGA,0.278 ± 0.02
22,ATACGTGA,0.0108 ± 0.014
23,CAATTGCA,0.241 ± 0.03
24,ACGGCCAA,-0.0314 ± 0.0051
25,ACCTATAC,0.0485 ± 0.061

row,Sequence,PBM 8-mer E-score
1,CCCTATTA,0.0897 ± 0.046
2,AACGCGGA,-0.0532 ± 0.04
3,AACGGCGA,-0.0512 ± 0.014
4,CACCCATG,-0.0354 ± 0.1
5,ATTCTTTG,0.0288 ± 0.029
6,GACGGAAC,-0.127 ± 0.049
7,CGAATTAA,0.00973 ± 0.029
8,CAAGTAAA,0.114 ± 0.018
9,CGTGGAAG,0.0947 ± 0.13
10,CGGATGTA,-0.172 ± 0.005
11,AATTACCA,0.217 ± 0.039
12,GCATTTTA,0.151 ± 0.0045
13,ATTCATAC,0.276 ± 0.044
14,ACCCCAGG,-0.107 ± 0.067
15,CACACAAA,0.167 ± 0.033
16,TAACTGGA,-0.0436 ± 0.0063
17,ACAAATGT,0.148 ± 0.026
18,CAATAATG,0.0644 ± 0.019
19,ATAACGTG,0.277 ± 0.022
20,TAAAACAA,-0.00029 ± 0.077
21,AAGGCCCC,0.068 ± 0.039
22,CAGGGGGG,-0.241 ± 0.072
23,AACCGGCC,-0.167 ± 0.021
